Drawing on PubChem BioAssay (EPA / NIEHS), this text covers outcome and AC50 for 16 compounds.

Experiment [1] in a line: CCTE_Deisenroth_5AR_NBTE_donor: CCTE's 5alpha-reductase NanoBRET Target Engagement Assay […], Deisenroth Lab (AID 2284319). As to conditions: actives raise or lower the signal. A digest of the protocol:
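In this secondary endpoint, donor luminescence from SRD5A2-NanoLuc in transfected HEK293T flags artifacts. Test chemical (10 nM - 29.9 uM) is present five hours, tracer the last two; mock-tracer wells run plate-matched; data fitted bidirectionally against DMSO.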
(BRET reads energy transfer from a luciferase to a nearby fluorophore.)

Experiment [2] can be described thus: CCTE_Deisenroth_5AR_NBTE_acceptor: CCTE's 5alpha-reductase NanoBRET Target Engagement Assay - Autofluorescence Screen, Deisenroth Lab (AID 2284321).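 Note: compound fluorescence in the acceptor channel under 460 nm excitation flags autofluorescence artifacts.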 As to conditions: actives raise or lower the signal. A digest of the protocol:
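HEK293T cell-based NanoBRET assay read 5 h after dosing; this acceptor channel serves as an autofluorescence artifact screen. Chemicals at nominal 100 uM were scanned in three independent runs (n=3), excitation 460 nm. Fitting was bidirectional versus DMSO baseline.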

The next experiment relates to SRD5A2 (gene 6716). The experiment in a line: CCTE_Deisenroth_5AR_NBTE_ratio: CCTE's 5alpha-reductase NanoBRET Target Engagement Assay - Ratio, Deisenroth Lab (AID 2284322). As to conditions: actives raise or lower the signal. A digest of the protocol: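 HEK293T transiently expressing SRD5A2-NanoLuc; cells exposed to chemical (8-point, 10 nM - 29.9 uM) for 5 h total, testosterone tracer added for final 2 h. NanoBRET acceptor/donor ratio (650/460 nm), bidirectional fit vs DMSO.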

A short description of experiment [3]: IUF_NPC2-5_cytotoxicity_120hr: Cytotoxicity Assessment at 120 hours in the Leibniz Research Institute for Environmental Medicine (IUF) Neural Progenitor Cell Migration and Differentiation Assay (NPC2-5) (AID 2284307; active = hit-call score of the fitted dose curve at least 0.9, where 1 is the maximum). In a few lines: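 Human fetal neural progenitor spheres (0.3 mm, GW 16-19 cortex) were plated on poly-D-lysine/laminin in N2 differentiation medium and exposed for 120 h, with half-medium refresh at day 3. LDH release into supernatant was read by resorufin fluorescence.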

The nature of experiment [4]: IUF_NPC2-5_cell_number_120hr: Cell Number Assessment at 120 hours in the Leibniz Research Institute for Environmental Medicine (IUF) Neural Progenitor Cell Migration and Differentiation Assay (NPC2-5) (AID 2284308).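 Note: count of Hoechst-stained nuclei in migration zone around plated human neural progenitor spheres.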 A digest of the protocol: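 Primary human fetal neural progenitor spheres (GW 16-19, 0.3 mm) plated on poly-D-lysine/laminin in N2 differentiation medium, exposed from day 0 for 120 h with half-medium refresh at day 3; Hoechst-positive nuclei counted in migration area versus DMSO control.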

Experiment [5] can be described thus: IUF_NPC2-5_viability_120hr: Viability Assessment at 120 hours in the Leibniz Research Institute for Environmental Medicine (IUF) Neural Progenitor Cell Migration and Differentiation Assay (NPC2-5) (AID 2284312). A digest of the protocol: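 Human fetal (GW 16-19) neural progenitor spheres of 0.3 mm were plated on poly-D-lysine/laminin in N2 differentiation medium and exposed from day 0 for 120 h, with half-medium refresh at day 3. Viability was read as alamar blue resazurin-to-resorufin fluorescence against DMSO.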

Experiment [6] can be described thus: IUF_NPC1_cytotoxicity_72hr: Cytotoxicity Assessment at 72 hours in the Leibniz Research Institute for Environmental Medicine (IUF) Neural Progenitor Cell Proliferation Assay (NPC1) (AID 2284332; active = hit-call score of the fitted dose curve at least 0.9, where 1 is the maximum;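 note: rising LDH signal means more cytotoxicity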). A digest of the protocol: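 Spheres of primary human neural progenitors are plated one per well on day 0 in growth-factor medium and dosed at once. After three days at 37C, supernatant LDH is measured fluorimetrically via resazurin reduction.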

Another experiment has as its system TTR (gene 7276). The experiment in a line: CCTE_GLTED_hTTR_0.5uM: CCTE's human Transthyretin (hTTR) Inhibition Assay, with 0.5uM TTR, Great Lakes Toxicology and Ecology Division (GLTED) Lab (AID 2284320). A digest of the protocol:
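Cell-free displacement assay in which human TTR at 0.5 uM was incubated with test chemical for 2 h. Displacement of the ANSA probe was read by fluorescence at 380 nm excitation/475 nm emission. Loss of signal was fitted in the positive direction versus DMSO.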

Experiment [7] in a line: CCTE_Mundy_HCI_iCellGluta_NOG_NeuriteLength: CCTE's Neurite Outgrowth Assay in iCellGluta cells for Neurite Length, Mundy Lab (AID 2284318; active = hit-call score of the fitted dose curve at least 0.9, where 1 is the maximum). A digest of the protocol: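 Automated high-content imaging of betaIII-tubulin (Alexa Fluor-488) and Hoechst-stained cells gave neurite length, normalized to the DMSO baseline.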
The next experiment relates to IYD (gene 389434). The experiment in a line: CCTE_GLTED_hIYD: CCTE's human Iodotyrosine Deiodinase (xIYD) Inhibition Assay, Great Lakes Toxicology and Ecology Division (GLTED) Lab (AID 2284317; active = hit-call score of the fitted dose curve at least 0.9, where 1 is the maximum;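 note: cell-free human IYD enzyme made in baculovirus insect cells; iodide freed from monoiodotyrosine measured by cerium arsenite color change at 420 nm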). A digest of the protocol:
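Absorbance change at 420 nm from the iodide-catalysed cerium-arsenic reaction reports free iodide released by human IYD from monoiodotyrosine. Enzyme, substrate and chemical are incubated 3 h; loss of signal is fitted relative to DMSO baseline.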

The nature of experiment [8]: TAMU_PeakParms_SingleDonor1434_Asystole: Texas A&M University (TAMU) 1.5-hr Human Induced Pluripotent Stem Cell (iPSC)-derived Cardiomyocytes Calcium (Ca+2) Flux Assay for Cardiotoxicity: Asystole (quiescence of beating) (AID 2284328; active = hit-call score of the fitted dose curve at least 0.9, where 1 is the maximum). In a few lines: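 Human iPSC-derived cardiomyocytes (donor 1434) were exposed to 0.2, 1, 10 and 100 uM compound in 0.5% DMSO for 90 min at 37C. Ca2+-dye fluorescence gave average peak frequency; POD is EC95, a 95% beat-rate drop versus DMSO.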

Results filed as inconclusive are left out. Activity calls are given as the source filed them. Rule for the calls, unless noted: active = hit-call score of the fitted dose curve at least 0.9, where 1 is the maximum; inactive = score below 0.9.

For the compound `O=P(OCC(Br)CBr)(OCC(Br)CBr)OCC(Br)CBr` (stereo not given), the result in experiment [1] and in experiment [2] was inactive. Moreover, the AC50 (usually the concentration giving half of the maximal activity seen) in the experiment on SRD5A2 (gene 6716) was 26.8 µM (active).
With `CCCCOCCOP(=O)(OCCOCCCC)OCCOCCCC`, the compound was classed as inactive in [3], in experiment [4], in experiment [5] and in experiment [6].
Regarding `OCC(F)(F)OC(F)(F)C(F)(F)OC(F)(F)C(F)(F)OC(F)(F)CO`, the AC50 in the experiment on TTR (gene 7276) was 9.52 µM (active).
Take `CO/N=C(/C(=O)OC)c1ccccc1COc1ccccc1C`: the compound was classed as inactive in experiment [3], in [5] and in [6]. For the same compound, the AC50 in experiment [4] and in [7] was 19.7 µM (active) in each case.
Regarding `O=C(O)C(F)(OC(F)(F)C(F)(F)C(F)(F)F)C(F)(F)F` (stereo not given), the outcome in experiment [3], in experiment [4], in experiment [5], in experiment [7] and in experiment [6] was inactive.
For `O=C(O)C=CC(F)(C(F)(F)F)C(F)(F)F`, the call in experiment [7] was inactive. For the same compound, the AC50 with TTR (gene 7276) was 9.44 µM (active).
Consider `CCOc1ccc(C(C)(C)COCc2cccc(Oc3ccccc3)c2)cc1`, for which the compound was called inactive in experiment [3], in experiment [4], in [5], in [7] and in experiment [6].
Consider `O=c1ssc(Cl)c1Cl`, for which the compound was called inactive with IYD (gene 389434).
On the same count and under the same terms, then `CCCCc1ccc(O)cc1`, with “inactive”.
As for `O=P(Oc1ccccc1)(Oc1ccccc1)Oc1ccccc1`, the compound was classed as inactive in [3], in experiment [4], in [5], in experiment [8] and in [6].
Consider `CCCCCCCc1ccc(O)cc1`, for which the AC50 in the experiment on IYD (gene 389434) is 52.4 µM (active).
Take `C=CC(=O)OCC(F)(F)C(F)F`: the AC50 in the experiment with TTR (gene 7276) was 56.8 µM (active).
Turning to `O=C(O)C(F)(F)OC(F)(F)C(F)(F)OC(F)(F)F`, the compound was classed as inactive in experiment [7]. For the same compound, in the experiment on TTR (gene 7276), the AC50 is 3.59 µM (active).
On to `CC1(C)CN=C(NN=C(/C=C/c2ccc(C(F)(F)F)cc2)/C=C/c2ccc(C(F)(F)F)cc2)NC1`, for which the AC50 (in experiment [1]; in experiment [2]; in the experiment on SRD5A2 (gene 6716)) was 50 µM (active) in each case.
On to `CCCN(CCC)c1c([N+](=O)[O-])cc(C(C)C)cc1[N+](=O)[O-]`, for which the result (in experiment [1]; in [2]; in the experiment with SRD5A2 (gene 6716)) was inactive.
With `O=C(O)C1C(C(=O)O)C2(Cl)C(Cl)=C(Cl)C1(Cl)C2(Cl)Cl` (stereo not given), the call (in experiment [1]; in experiment [2]; with SRD5A2 (gene 6716)) was inactive.
